# From PubChem BioAssay (EPA / NIEHS)
# “And” between values parts separate entries of the source, which are not always exact repeats. Equal entries are not always repeated. A structure can be active in one record and inactive in another. The source made the active and inactive calls. The calls were made as follows: active = hit-call score of the fitted dose curve at least 0.9, where 1 is the maximum; inactive = score below 0.9.
# Target: Transcription factor Sp1 (Homo sapiens) (UniProt P08047)
# Assay: ATG_Sp1_CIS: Attagene CIS-FACTORIAL HepG2 Assay for human Specificity Protein 1 (Sp1) (AID 2282961)
# Conditions: HepG2 Sp1 cis-reporter transcription, actives raise or lower the signal
# Outline: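 Read-out is reporter transcript level, measured by RT-PCR and fluorescent capillary electrophoresis after 24 h chemical treatment. System: transiently transfected HepG2 cells reporting endogenous transcription factor activity; gain or loss fitted against DMSO baseline.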
# Transcription factor Sp1 (Homo sapiens), sequence (P08047 whole entry, looked up): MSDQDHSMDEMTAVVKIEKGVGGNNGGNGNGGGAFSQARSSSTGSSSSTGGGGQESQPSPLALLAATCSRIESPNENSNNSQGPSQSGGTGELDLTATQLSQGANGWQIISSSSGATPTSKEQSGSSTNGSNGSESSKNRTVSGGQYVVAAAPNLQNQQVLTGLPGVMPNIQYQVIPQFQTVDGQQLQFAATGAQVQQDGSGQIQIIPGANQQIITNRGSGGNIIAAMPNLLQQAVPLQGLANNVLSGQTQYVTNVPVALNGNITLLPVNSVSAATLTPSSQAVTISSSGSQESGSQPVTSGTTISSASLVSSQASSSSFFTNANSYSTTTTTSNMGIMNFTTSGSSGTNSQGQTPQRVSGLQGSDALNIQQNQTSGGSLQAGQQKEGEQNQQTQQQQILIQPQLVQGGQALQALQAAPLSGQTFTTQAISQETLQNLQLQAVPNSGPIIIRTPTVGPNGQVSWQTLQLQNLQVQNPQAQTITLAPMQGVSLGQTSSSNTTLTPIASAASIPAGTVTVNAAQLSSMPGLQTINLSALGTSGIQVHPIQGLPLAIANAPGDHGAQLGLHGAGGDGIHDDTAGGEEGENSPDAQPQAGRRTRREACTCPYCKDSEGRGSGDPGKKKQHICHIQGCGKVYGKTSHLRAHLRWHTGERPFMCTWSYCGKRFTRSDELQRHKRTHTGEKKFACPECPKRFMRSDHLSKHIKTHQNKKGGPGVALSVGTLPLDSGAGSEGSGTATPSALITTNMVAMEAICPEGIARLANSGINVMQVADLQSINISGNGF
SMILES,outcome,AC50
CCC(O)=C1C(=O)CC(C(=O)O)CC1=O (stereo not given),inactive,
COC(=O)c1cccc(C)c1S(=O)(=O)NC(=O)Nc1nc(OCC(F)(F)F)nc(N(C)C)n1,inactive,
N[C@@H](Cc1cc(I)c(Oc2ccc(O)c(I)c2)c(I)c1)C(=O)O,inactive,
S=C([S-])NCCNC(=S)[S-].[Mn+2],inactive,
CCN(Cc1c(F)cccc1Cl)c1c([N+](=O)[O-])cc(C(F)(F)F)cc1[N+](=O)[O-],inactive,
CC(=O)[C@H]1CC[C@H]2[C@@H]3CCC4=CC(=O)CC[C@]4(C)[C@H]3CC[C@]12C,inactive,
S=C(S)NCCNC(=S)S.[Mn+2].[S-]C([S-])=NCCN=C([S-])[S-].[Zn+2],inactive,
C#CCOC(=O)[C@@H](C)Oc1ccc(Oc2ncc(Cl)cc2F)cc1,inactive,
c1ccc2[nH]c(-c3cscn3)nc2c1,inactive,
CN(C)C(=O)Nc1ccc(Cl)c(Cl)c1,inactive,180 µM (active)
CCCN(CCC)c1c([N+](=O)[O-])cc(C(F)(F)F)c(N)c1[N+](=O)[O-],,28.9 µM (active)
COC(=O)c1ccccc1C(=O)O,inactive,
CC1(C)C(C=C(Cl)Cl)C1C(=O)OCc1cccc(Oc2ccccc2)c1 (stereo not given),inactive,
C[C@]12CC[C@@H]3c4ccc(O)cc4C[C@@H](CCCCCCCCCS(=O)CCCC(F)(F)C(F)(F)F)[C@H]3[C@@H]1CC[C@@H]2O (stereo not given in full),inactive,
CCC(C)OC(=O)N1CCCCC1CCO (stereo not given),inactive,
COCCO,inactive,
c1ccc(Nc2ccccc2)cc1,inactive,
O=C(c1ccccc1)C1CCCCC1,inactive,
COc1c(Cl)ccc(Cl)c1C(=O)O,inactive,
O=C(c1ccc(O)cc1O)c1ccc(O)cc1O,inactive,
CCOC(=O)c1ccc(O)cc1,inactive,
O=C(O)C1(C(=O)Nc2ccc(Cl)cc2Cl)CC1,inactive,
CC(C)(C)[C@@H](O)[C@@H](Cc1ccc(Cl)cc1)n1cncn1,inactive,
CC(C)(c1ccc(O)cc1)c1ccc(O)cc1,inactive,60 µM (active)
CCOC(=O)C(C)Oc1ccc(Oc2cnc3cc(Cl)ccc3n2)cc1 (stereo not given),inactive,
N#CSCSc1nc2ccccc2s1,inactive,17.8 µM (active)
CC(=O)S[C@@H]1CC2=CC(=O)CC[C@]2(C)[C@H]2CC[C@@]3(C)[C@@H](CC[C@@]34CCC(=O)O4)[C@H]12,inactive,26.3 µM (active) and 4.58 µM (active)
CC(C)CCCCCCc1ccc(O)cc1,inactive,19.4 µM (active) and 16.2 µM (active)
CCOC(=O)NCCOc1ccc(Oc2ccccc2)cc1,inactive,
CCNc1nc(N)nc(Cl)n1,inactive,
